Assay outcomes as filed in PubChem BioAssay.
Most compounds without a hit are left out; they make up all but 14% or so of the library.
Shiga toxin inh: Shiga toxin inhibition; Vero cells, Shiga toxin protein synthesis inhibition reporter; inhibition, % at 38.7 µM; 290,000 compounds, 9.2% hits; AID 2315; in the data active means inhibition mostly above about 28%, no sharp cut-off; inactive means mostly below about 43%; further: 0% is about no effect
LmPK inh: inhibitors of Leishmania mexicana pyruvate kinase. purified LmPK, Kinase-Glo ATP luminescence, 1 h. Potency, µM (top dose mostly 57.5 µM), for inactives: at the top dose activity change, negative = inhibition, most hits filed as inhibitors. 290,000 compounds, 0.37% hits; further: potency means the concentration at half of the fitted maximal effect; on the % scale 0 is the no-effect control and ±100 the full control effect
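Kinase-Glo luminescence read after 1 h RT reaction of 0.1 nM LmPK with 0.5 mM PEP and 0.1 mM ADP. Activity scaled between uninhibited and enzyme-free controls.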
NS1 function inh: inhibitors of influenza NS1 protein function. 270,000 compounds, 0.4% hits. Potency, µM (titrated, usually from 46.1 µM), without a hit: top-dose activity, positive = more growth; calls by dose curve; further: potency means the concentration at half of the fitted maximal effect; actives are rising curves; nearly all actives have a fitted effect of over 50% in size
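Compounds were scored for reversing the slow growth caused by influenza A NS1 in S. cerevisiae, measured by optical density at 600 nm. Assay medium contained 2% galactose at pH 6.0; NS1-free yeast of the same strain were the positive control.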
CHX counter: counter-screen hit for Shiga toxin inhibitors, cycloheximide | 300,000 compounds, 12% hits | max response, % | cell reporter, cycloheximide protein synthesis inhibition counterscreen; in the data active means max response mostly above about 13%, no sharp cut-off; inactive means mostly below about 14%; further: read at 38.3 µM for the half of the compounds with a filed dose; 0% is about no effect
FBPA Giardia inh: inhibitors of Giardia lamblia fructose-1,6-bisphosphate aldolase. A8B2U2. Potency, µM (titrated, usually from 59.6 µM), inactives show at the top dose activity, negative = inhibition, actives largely listed as inhibitors. 290,000 compounds, 0.71% hits. purified Giardia FBPA; further: potency means the concentration at half of the fitted maximal effect; on the % scale 0 is the no-effect control and ±100 the full control effect; nearly all actives have a fitted effect of over 55% in size
Target sequence (A8B2U2 whole entry, looked up): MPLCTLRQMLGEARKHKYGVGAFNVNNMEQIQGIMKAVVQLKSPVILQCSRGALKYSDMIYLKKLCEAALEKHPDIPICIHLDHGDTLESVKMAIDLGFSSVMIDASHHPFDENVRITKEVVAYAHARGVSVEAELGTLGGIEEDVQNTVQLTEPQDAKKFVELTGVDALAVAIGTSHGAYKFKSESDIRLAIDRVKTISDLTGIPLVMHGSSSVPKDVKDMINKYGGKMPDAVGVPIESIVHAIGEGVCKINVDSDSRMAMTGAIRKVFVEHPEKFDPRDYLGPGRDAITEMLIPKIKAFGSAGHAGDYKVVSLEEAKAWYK
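Giardia FBPA (40 nM reagent) was preincubated 10 min at RT with compound (up to 57.5 uM final), then substrate plus GAPDH/TPI/NAD/arsenate coupling system with diaphorase/resazurin was added; resorufin fluorescence (525/598 nm) was read after 20 min.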
Numbers without * were called inactive. Unless noted, the call rests on the fitted dose curve; in most records, active means well fitted curve in the direction sought with a large enough effect; inconclusive means small, poorly fitted or top-dose-only effect, or another doubt; inactive means no such curve, though single readings can be large; an effect the other way counts as inactive or inconclusive.

Screening COc1cccc(/C=N/NC(=O)c2cnccn2)c1OC returned Shiga toxin inh 50.0*, LmPK inh -2.1%, NS1 function inh 4.2%, CHX counter 17.2* and FBPA Giardia inh -1.6%.
Screening CSCC(=O)N1CCCC(CNC(=O)c2ccccc2Cl)C1 (stereo unspecified) returned Shiga toxin inh 28.4, LmPK inh -0.8%, NS1 function inh 0.2%, CHX counter 14.6* and FBPA Giardia inh 2.3%.
For O=C(O)[C@H](Cc1cc(I)c(O)c(I)c1)C1CCCCC1 the results were NS1 function inh -30.6%.
Screening FC(F)(F)c1cc(NC(=S)NC23CC4CC(CC(C4)C2)C3)cc(C(F)(F)F)c1 returned FBPA Giardia inh -1.0%.
Cc1c(Cl)cccc1NC(=O)CN(C1CCCCC1)S(C)(=O)=O was read as Shiga toxin inh -6.2, LmPK inh 7.5%, NS1 function inh 11.1%, CHX counter -3.4 and FBPA Giardia inh 10.9%.
Screening CC(=C/C(=O)O)/C=C/c1ccc([N+](=O)[O-])cc1 returned Shiga toxin inh -8.6, LmPK inh -22.3%, NS1 function inh -24.9%, CHX counter 3.0 and FBPA Giardia inh -1.4%.
For CN(C)c1ncnc2ccc(-c3ccccc3C#N)cc12 the results were FBPA Giardia inh -8.1%.
Screening CC(=O)N1CCN(S(=O)(=O)c2cccc(C(=O)Nc3ccc(F)c(F)c3)c2)CC1 returned Shiga toxin inh -4.5, LmPK inh -2.8%, NS1 function inh -41.6%, CHX counter -2.4 and FBPA Giardia inh 7.8%.
COc1ccc(Nc2nc(NCc3ccco3)nc(N/N=C/c3ccccc3)n2)cc1 was read as Shiga toxin inh 9.7, LmPK inh 0.7%, NS1 function inh 22.6%, CHX counter 11.8 and FBPA Giardia inh 12.0%.
Screening Nc1nnc(/C=C/c2cccc([N+](=O)[O-])c2)s1 returned Shiga toxin inh 29.2, LmPK inh 0.3%, NS1 function inh 5.5%, CHX counter 41.6* and FBPA Giardia inh 13.4%.
COc1cccc(/C=N/N2CCOCC2)c1O was read as Shiga toxin inh active, LmPK inh inconclusive, NS1 function inh 5.2%, CHX counter 23.6* and FBPA Giardia inh 2.6%.
Screening COc1ccccc1NC(=O)c1ccc2c(c1)CCN2S(C)(=O)=O returned LmPK inh -6.6%, NS1 function inh -8.0%, CHX counter 1.7 and FBPA Giardia inh -6.7%.
Screening CC(C)[C@H](NC(=O)c1cccc(S(=O)(=O)N2CCOCC2)c1)C(=O)Nc1nc2ccccc2s1 returned Shiga toxin inh active, LmPK inh -1.2%, NS1 function inh 22.6%, CHX counter 25.7* and FBPA Giardia inh -2.3%.
Screening CC(C)(C)C(=O)/C=C(\N)c1ccccn1 returned Shiga toxin inh 13.9, LmPK inh -0.2%, NS1 function inh -3.7%, CHX counter 12.0* and FBPA Giardia inh -6.3%.
Cc1cccc(C(=O)n2c(=S)nc3ccccn32)c1 was read as Shiga toxin inh 83.1*, LmPK inh 12.6µM*, NS1 function inh -90.5%, CHX counter 29.3* and FBPA Giardia inh 0.6%.
CC12CCC(C(=O)N(CSC(=S)N/N=C\c3ccccc3O)C1=O)C2(C)C (stereo unspecified) was read as Shiga toxin inh 56.2, LmPK inh -11.3%, NS1 function inh 28.2%, CHX counter 26.0* and FBPA Giardia inh 22.9%.
`O=C(CSCc1c(F)cccc1Cl)NCCc1ccccc1` gave Shiga toxin inh 45.6*, LmPK inh 0.4%, NS1 function inh -49.9%, CHX counter 21.3* and FBPA Giardia inh -3.7%.
For COc1ccc(OCCN(C)Cc2c(O)ccc3ccccc23)cc1 the results were Shiga toxin inh 36.8, LmPK inh 1.4%, NS1 function inh 9.6%, CHX counter 17.6* and FBPA Giardia inh -3.3%.
For CN(C)S(=O)(=O)c1cc(NC(=O)CN2CCN(c3ccccc3)CC2)ccc1Cl the results were Shiga toxin inh -6.4, LmPK inh 1.1%, NS1 function inh -6.6%, CHX counter 2.6 and FBPA Giardia inh 2.4%.
For CCN(CC)S(=O)(=O)c1cccc(C(=O)N[C@H](C(=O)OCC(=O)Nc2ccccc2)C(C)C)c1 the results were Shiga toxin inh 15.9, LmPK inh -2.6%, NS1 function inh -8.4%, CHX counter 14.7* and FBPA Giardia inh -5.6%.
